Data published in publication PMC7862700, “An all-to-all approach to the identification of sequence-specific readers for epigenetic DNA modifications on cytosine”.

Legend:
Assay in all cases: DAPPL (digital affinity profiling via proximity ligation, sequencing); 10 mM Tris-HCl pH 7.5, 50 mM NaCl, 1 mM DTT, 4% glycerol, room temperature, 30 min; GST-TFs on glutathione beads, 16-mer random dsDNA library, 0.1% formaldehyde crosslink after washing; high values mean tight binding
FEV = target: T1, FEV (Homo sapiens, UniProt Q99581 1-238); details: protein: recombinant; tags: N-terminal GST; dsDNA, one strand shown
T1 sequence: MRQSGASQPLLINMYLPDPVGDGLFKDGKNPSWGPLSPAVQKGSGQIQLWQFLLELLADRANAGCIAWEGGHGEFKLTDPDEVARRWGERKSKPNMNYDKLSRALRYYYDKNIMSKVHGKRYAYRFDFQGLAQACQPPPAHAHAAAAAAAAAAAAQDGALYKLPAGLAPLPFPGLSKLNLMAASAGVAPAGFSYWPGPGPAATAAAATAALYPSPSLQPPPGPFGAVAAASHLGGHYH
Procedure, shortened: (§1)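 Each value of binding signal is a hexamer's read frequency for a factor divided by the same hexamer's frequency in the tag-only sample. Barcoded, bead-captured GST fusions of human transcription factors made in yeast were pooled with that sample and incubated with 200 nmole of a random double-stranded 16-mer DNA library in Tris/NaCl/DTT/glycerol buffer at room temperature for 30 min. Washing, 0.1% formaldehyde crosslinking, proximity ligation, PCR and Illumina NextSeq500 sequencing followed.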

ETV5 = ETV5 (Homo sapiens, UniProt P41161 1-510); details: protein: recombinant; tags: N-terminal GST; dsDNA, one strand shown
Chain of ETV5 (P41161 whole entry): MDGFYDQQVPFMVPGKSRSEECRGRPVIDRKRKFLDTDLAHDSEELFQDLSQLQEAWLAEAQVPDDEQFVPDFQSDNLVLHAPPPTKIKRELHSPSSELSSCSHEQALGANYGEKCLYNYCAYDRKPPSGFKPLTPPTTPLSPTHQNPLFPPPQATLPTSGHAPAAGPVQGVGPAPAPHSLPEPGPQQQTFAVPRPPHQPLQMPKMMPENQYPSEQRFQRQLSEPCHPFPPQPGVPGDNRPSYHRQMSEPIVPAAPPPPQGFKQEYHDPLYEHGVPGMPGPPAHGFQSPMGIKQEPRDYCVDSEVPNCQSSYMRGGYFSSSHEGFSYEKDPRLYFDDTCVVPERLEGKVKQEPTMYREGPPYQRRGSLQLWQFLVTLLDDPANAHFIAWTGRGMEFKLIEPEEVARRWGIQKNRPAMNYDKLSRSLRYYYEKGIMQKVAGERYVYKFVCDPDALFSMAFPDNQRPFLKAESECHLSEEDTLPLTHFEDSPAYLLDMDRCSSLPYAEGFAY
Procedure, shortened: as §1

HSF1 = HSF1 (Homo sapiens, UniProt Q00613 1-529); details: protein: recombinant; tags: N-terminal GST; chain copies: 3; dsDNA, one strand shown
Chain of HSF1 (Q00613 whole entry): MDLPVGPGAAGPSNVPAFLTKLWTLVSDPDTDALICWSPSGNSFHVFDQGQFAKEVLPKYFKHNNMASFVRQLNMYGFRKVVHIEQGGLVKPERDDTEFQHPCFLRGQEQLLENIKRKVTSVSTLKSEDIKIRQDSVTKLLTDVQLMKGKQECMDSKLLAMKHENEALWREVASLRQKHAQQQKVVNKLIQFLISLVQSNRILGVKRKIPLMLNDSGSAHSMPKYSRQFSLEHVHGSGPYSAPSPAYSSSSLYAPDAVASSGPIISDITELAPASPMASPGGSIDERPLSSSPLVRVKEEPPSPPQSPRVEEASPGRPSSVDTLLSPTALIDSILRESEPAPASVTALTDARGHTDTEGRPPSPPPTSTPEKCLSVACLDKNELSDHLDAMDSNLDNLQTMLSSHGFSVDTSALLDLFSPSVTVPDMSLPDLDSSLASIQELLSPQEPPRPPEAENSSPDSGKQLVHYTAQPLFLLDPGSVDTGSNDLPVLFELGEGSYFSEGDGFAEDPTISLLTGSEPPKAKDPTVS
Procedure, shortened: as §1

SPIC = target: T2, SPIC (Homo sapiens, UniProt Q8N5J4 1-248); details: protein: recombinant; tags: N-terminal GST; dsDNA, one strand shown
T2 sequence: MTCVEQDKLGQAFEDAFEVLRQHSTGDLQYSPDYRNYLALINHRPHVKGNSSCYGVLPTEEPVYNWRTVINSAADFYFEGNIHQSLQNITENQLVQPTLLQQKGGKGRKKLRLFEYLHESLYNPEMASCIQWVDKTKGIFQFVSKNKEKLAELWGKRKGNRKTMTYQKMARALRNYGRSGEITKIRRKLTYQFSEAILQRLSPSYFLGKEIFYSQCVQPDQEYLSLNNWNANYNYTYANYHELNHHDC
Procedure, shortened: as §1

ELF4 = ELF4 (Homo sapiens, UniProt Q99607 1-663); details: protein: recombinant; tags: N-terminal GST; dsDNA, one strand shown
Chain of ELF4 (Q99607 whole entry): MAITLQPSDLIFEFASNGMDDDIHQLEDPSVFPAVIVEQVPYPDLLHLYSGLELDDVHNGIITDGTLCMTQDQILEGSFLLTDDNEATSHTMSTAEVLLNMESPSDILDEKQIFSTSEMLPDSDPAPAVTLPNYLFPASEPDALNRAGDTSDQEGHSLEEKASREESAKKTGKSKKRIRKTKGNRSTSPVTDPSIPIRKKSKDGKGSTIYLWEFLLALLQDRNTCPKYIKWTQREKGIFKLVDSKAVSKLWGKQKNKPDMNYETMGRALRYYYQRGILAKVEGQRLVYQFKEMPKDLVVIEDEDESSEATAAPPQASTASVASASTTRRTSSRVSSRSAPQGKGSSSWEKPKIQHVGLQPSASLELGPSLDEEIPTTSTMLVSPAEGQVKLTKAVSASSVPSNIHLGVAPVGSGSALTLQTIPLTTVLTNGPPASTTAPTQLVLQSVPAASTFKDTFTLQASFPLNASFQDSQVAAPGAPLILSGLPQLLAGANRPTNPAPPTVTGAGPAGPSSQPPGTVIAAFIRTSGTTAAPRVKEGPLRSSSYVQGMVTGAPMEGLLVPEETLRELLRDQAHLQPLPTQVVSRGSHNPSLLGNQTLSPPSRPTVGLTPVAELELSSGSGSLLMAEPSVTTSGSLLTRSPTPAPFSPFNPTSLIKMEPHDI
Procedure, shortened: as §1

ELK4 = target: T3, ELK4 (Homo sapiens, UniProt P28324-2 1-405); details: protein: recombinant; tags: N-terminal GST; dsDNA, one strand shown
T3 sequence: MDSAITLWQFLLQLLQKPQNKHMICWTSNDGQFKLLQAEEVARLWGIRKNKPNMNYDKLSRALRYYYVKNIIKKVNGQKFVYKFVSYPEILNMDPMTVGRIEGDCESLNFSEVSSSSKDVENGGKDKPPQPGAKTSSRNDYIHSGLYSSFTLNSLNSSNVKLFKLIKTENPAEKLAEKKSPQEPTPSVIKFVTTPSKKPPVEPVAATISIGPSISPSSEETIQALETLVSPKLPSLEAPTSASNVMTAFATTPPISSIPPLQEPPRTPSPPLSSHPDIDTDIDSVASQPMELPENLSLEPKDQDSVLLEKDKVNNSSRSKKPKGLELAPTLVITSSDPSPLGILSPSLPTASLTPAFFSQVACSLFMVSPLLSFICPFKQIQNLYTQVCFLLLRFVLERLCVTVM
Procedure, shortened: as §1

ETV2 = target: T4, ETV2 (Homo sapiens, UniProt O00321 1-342); details: protein: recombinant; tags: N-terminal GST; dsDNA, one strand shown
T4 sequence: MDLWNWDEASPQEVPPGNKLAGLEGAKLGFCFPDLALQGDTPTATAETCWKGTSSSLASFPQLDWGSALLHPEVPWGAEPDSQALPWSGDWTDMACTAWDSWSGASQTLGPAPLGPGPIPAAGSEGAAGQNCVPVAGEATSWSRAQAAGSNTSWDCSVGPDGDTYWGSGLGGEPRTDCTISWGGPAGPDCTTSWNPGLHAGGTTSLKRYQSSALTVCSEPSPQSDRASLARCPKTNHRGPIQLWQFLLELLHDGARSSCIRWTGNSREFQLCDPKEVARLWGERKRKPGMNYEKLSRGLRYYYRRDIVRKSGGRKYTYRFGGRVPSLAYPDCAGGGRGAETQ
Procedure, shortened: as §1

ELF3 = target: T5, ELF3 (Homo sapiens, UniProt P78545 1-371); details: protein: recombinant; tags: N-terminal GST; dsDNA, one strand shown
T5 sequence: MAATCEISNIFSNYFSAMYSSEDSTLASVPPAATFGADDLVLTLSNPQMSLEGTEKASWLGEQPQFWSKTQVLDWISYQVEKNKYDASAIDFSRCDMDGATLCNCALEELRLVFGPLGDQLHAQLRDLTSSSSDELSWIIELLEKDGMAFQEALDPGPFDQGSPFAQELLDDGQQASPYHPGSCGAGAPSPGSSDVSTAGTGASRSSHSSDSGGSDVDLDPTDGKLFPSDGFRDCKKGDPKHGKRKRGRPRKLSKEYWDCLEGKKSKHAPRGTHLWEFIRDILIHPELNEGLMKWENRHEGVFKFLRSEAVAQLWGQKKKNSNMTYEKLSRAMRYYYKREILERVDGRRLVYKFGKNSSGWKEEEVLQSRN
Procedure, shortened: as §1

CRX = CRX (Homo sapiens, UniProt O43186 1-299); details: protein: recombinant; tags: N-terminal GST; dsDNA, one strand shown
Chain of CRX (O43186 whole entry): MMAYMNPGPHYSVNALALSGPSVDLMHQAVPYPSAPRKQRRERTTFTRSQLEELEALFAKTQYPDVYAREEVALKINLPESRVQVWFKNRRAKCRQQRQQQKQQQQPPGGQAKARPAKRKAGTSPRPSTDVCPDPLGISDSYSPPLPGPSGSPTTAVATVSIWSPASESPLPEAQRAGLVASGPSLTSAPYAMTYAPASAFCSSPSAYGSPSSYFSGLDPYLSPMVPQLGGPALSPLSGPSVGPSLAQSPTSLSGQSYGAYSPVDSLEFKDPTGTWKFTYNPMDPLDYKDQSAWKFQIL
Procedure, shortened: as §1

ETV1 = ETV1 (Homo sapiens, UniProt P50549 1-477); details: protein: recombinant; tags: N-terminal GST; dsDNA, one strand shown
Chain of ETV1 (P50549 whole entry): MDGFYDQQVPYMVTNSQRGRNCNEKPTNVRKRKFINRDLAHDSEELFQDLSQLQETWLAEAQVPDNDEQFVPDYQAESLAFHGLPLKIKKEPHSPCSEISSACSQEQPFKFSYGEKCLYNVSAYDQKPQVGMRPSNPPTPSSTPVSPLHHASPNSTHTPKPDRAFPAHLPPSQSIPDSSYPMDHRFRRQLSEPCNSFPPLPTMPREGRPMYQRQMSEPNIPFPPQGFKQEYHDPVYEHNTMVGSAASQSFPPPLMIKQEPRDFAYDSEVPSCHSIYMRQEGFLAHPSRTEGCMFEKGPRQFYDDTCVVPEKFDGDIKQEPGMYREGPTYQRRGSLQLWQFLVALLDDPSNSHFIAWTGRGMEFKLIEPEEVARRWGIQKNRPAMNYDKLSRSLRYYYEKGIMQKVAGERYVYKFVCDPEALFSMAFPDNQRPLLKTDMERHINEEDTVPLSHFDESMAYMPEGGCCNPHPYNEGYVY
Procedure, shortened: as §1

ERF = target: T6, ERF (Homo sapiens, UniProt P50548 1-548); details: protein: recombinant; tags: N-terminal GST; dsDNA, one strand shown
T6 sequence: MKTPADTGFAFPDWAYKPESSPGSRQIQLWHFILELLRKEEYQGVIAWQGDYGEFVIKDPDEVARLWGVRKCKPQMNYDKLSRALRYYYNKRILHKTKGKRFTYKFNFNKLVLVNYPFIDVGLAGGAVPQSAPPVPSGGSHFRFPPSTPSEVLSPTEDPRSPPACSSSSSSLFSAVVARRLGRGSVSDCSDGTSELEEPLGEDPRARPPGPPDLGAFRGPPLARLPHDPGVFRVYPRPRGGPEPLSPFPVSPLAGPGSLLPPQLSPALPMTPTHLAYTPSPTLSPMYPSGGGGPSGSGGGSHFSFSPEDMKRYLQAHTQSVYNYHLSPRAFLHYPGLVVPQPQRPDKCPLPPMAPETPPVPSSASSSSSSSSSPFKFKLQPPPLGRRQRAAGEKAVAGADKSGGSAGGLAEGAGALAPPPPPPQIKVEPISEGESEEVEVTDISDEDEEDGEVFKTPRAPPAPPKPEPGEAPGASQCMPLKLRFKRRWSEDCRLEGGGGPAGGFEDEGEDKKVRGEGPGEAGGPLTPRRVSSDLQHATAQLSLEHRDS
Procedure, shortened: as §1

ETV3L = target: T7, ETV3L (Homo sapiens, UniProt Q6ZN32 1-361); details: protein: recombinant; tags: N-terminal GST; dsDNA, one strand shown
T7 sequence: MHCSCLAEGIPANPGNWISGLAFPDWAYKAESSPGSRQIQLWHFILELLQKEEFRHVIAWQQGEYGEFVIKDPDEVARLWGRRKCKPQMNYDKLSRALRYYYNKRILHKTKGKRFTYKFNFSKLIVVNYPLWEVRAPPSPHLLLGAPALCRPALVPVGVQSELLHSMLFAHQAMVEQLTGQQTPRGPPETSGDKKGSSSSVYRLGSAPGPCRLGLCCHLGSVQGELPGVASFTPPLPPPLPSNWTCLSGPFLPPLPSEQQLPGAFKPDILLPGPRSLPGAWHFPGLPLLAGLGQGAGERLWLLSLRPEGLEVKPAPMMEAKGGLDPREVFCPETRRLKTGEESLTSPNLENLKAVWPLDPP
Procedure, shortened: as §1

ETS2 = target: T8, ETS2 (Homo sapiens, UniProt P15036 1-469); details: protein: recombinant; tags: N-terminal GST; dsDNA, one strand shown
T8 sequence: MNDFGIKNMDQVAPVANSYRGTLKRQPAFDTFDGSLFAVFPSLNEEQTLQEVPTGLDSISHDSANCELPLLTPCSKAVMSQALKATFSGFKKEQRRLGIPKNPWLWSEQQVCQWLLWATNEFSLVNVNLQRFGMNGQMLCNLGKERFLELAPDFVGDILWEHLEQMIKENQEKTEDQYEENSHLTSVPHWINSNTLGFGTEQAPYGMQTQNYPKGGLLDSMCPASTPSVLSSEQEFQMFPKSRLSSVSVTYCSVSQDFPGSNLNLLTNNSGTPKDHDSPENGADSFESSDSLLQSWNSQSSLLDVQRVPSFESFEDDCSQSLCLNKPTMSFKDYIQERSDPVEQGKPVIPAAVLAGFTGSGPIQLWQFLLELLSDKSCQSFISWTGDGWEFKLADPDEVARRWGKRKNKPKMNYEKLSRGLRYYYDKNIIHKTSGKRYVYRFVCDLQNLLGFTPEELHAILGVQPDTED
Procedure, shortened: as §1

SPDEF = target: T9, SPDEF (Homo sapiens, UniProt O95238 1-335); details: protein: recombinant; tags: N-terminal GST; dsDNA, one strand shown
T9 sequence: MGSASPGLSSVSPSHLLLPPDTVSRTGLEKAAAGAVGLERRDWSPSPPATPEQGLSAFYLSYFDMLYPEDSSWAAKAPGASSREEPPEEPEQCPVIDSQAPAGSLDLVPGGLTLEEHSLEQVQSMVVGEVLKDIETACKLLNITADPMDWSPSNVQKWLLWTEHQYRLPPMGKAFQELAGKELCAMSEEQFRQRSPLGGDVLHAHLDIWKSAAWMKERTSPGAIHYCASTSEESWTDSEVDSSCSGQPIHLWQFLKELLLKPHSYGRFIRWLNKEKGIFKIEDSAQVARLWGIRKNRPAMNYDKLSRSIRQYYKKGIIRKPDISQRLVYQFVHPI
Procedure, shortened: as §1

ETV7 = target: T10, ETV7 (Homo sapiens, UniProt Q9Y603 1-341); details: protein: recombinant; tags: N-terminal GST; dsDNA, one strand shown
T10 sequence: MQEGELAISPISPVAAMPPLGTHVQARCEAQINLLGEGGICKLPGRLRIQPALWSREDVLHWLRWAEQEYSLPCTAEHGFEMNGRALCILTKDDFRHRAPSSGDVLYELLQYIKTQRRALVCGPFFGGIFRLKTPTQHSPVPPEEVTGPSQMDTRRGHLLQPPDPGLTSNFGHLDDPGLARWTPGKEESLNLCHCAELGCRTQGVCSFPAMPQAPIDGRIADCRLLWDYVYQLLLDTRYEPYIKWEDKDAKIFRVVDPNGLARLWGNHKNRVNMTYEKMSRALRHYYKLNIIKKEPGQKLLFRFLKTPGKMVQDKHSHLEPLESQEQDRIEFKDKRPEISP
Procedure, shortened: as §1

ELF5 = target: T11, ELF5 (Homo sapiens, UniProt Q9UKW6-2 1-255); details: protein: recombinant; tags: N-terminal GST; dsDNA, one strand shown
T11 sequence: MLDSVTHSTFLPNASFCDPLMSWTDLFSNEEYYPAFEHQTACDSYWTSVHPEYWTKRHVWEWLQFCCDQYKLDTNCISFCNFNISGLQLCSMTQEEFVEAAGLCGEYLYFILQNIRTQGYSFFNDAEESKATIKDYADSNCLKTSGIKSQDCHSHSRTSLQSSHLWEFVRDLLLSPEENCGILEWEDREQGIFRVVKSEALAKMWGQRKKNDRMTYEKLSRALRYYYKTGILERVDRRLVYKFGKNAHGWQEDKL
Procedure, shortened: as §1

ETV3 = target: T12, ETV3 (Homo sapiens, UniProt P41162-2 1-143); details: protein: recombinant; tags: N-terminal GST; dsDNA, one strand shown
T12 sequence: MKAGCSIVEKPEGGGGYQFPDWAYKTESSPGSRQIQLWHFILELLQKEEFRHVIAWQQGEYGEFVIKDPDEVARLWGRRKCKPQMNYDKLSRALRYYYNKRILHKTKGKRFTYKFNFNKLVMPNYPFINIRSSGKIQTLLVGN
Procedure, shortened: as §1

ETV6 = ETV6 (Homo sapiens, UniProt P41212 1-452); details: protein: recombinant; tags: N-terminal GST; dsDNA, one strand shown
Chain of ETV6 (P41212 whole entry): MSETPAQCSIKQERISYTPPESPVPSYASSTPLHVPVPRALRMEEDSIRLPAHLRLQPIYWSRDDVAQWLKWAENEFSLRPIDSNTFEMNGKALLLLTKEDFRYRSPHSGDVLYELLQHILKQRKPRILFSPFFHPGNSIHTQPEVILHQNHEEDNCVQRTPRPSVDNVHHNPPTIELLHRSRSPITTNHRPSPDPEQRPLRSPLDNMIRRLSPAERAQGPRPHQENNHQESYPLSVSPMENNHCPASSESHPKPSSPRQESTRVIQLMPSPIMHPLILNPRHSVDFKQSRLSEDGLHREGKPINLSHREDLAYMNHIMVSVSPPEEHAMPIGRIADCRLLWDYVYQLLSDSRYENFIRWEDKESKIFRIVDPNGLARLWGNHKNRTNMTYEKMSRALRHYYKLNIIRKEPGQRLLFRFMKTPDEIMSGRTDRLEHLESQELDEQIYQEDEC
Procedure, shortened: as §1

Sequence: GATTTT
- binding signal (FEV): 1.09 fold enrichment (6-mer frequency, TF over GST control)
- binding signal (ETV5): 1.1 fold enrichment (6-mer frequency, TF over GST control)
- binding signal (HSF1): 1.45 fold enrichment (6-mer frequency, TF over GST control)
- binding signal (SPIC): 1.14 fold enrichment (6-mer frequency, TF over GST control)
- binding signal (ELF4): 1.15 fold enrichment (6-mer frequency, TF over GST control)
- binding signal (ELK4): 1.24 fold enrichment (6-mer frequency, TF over GST control)
- binding signal (ETV2): 1.12 fold enrichment (6-mer frequency, TF over GST control)
- binding signal (ELF3): 1.14 fold enrichment (6-mer frequency, TF over GST control)
- binding signal (CRX): 1.72 fold enrichment (6-mer frequency, TF over GST control)
- binding signal (ETV1): 1.17 fold enrichment (6-mer frequency, TF over GST control)
- binding signal (ERF): 1.16 fold enrichment (6-mer frequency, TF over GST control)
- binding signal (ETV3L): 1.24 fold enrichment (6-mer frequency, TF over GST control)
- binding signal (ETS2): 1.17 fold enrichment (6-mer frequency, TF over GST control)
- binding signal (SPDEF): 1.14 fold enrichment (6-mer frequency, TF over GST control)
- binding signal (ETV7): 1.13 fold enrichment (6-mer frequency, TF over GST control)
- binding signal (ELF5): 1.13 fold enrichment (6-mer frequency, TF over GST control)
- binding signal (ETV3): 1.08 fold enrichment (6-mer frequency, TF over GST control)
- binding signal (ETV6): 1.11 fold enrichment (6-mer frequency, TF over GST control)
